We go through 26 compounds from PubChem BioAssay (NCI).

“And” between values parts separate entries of the source, which are not always exact repeats. Equal values may be shown once. This is part of a sample that, as a whole, favours compounds with a hit. Of some 83,000 tested, about 20% had one in any assay.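 Negative percent growth values reflect cell death: -40 means 40% of the cells present at the start died, and -100 means all died.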 The source made the active and inactive calls. The calls were made as follows: active = growth percent below 10; inactive = the rest.

The subject of one test is HL-60(TB) leukemia. Nature of the test: NCI-60 one-dose screen, 48 h (100 = growth as untreated, 0 = no growth, -100 = all killed). Particulars: 10 µM unless noted.
Turning to `O=C(Cn1nc(-c2ccccc2)ccc1=O)NNC(=S)NC1CCCCC1`, the growth was 94.8% (inactive).

Turning to `O=C1Nc2ccc(F)cc2/C1=C/C(=O)c1cc2ccccc2oc1=O`, the growth is 85.6% (inactive). Same read-out and setting: the result for `O=C(N=Nc1c(O)[nH]c2ccc(Br)cc12)c1ccc2nc(-c3ccccc3)[nH]c2c1` reads 30.9% (inactive). The same measure, in the same setting: the result for `CC1(C)CC[C@]2(C(=O)O)CC[C@]3(C)C(=CCC4[C@@]5(C)C[C@@H](O)[C@@H]6OC(c7ccco7)OC[C@@]6(C)C5CC[C@]43C)C2C1` (stereo partly specified) reads 13.5% (inactive). Take `Cc1ccc(C2CC(c3ccc(NC(=O)Nc4ccccc4)cc3)=NN2c2ccc(S(N)(=O)=O)cc2)cc1` (stereo unspecified): the growth is -42.5% (active). Same read-out and setting: the value for `O=C1NC(=O)/C(=C/c2ccccc2OCc2cc3ccccc3nc2Cl)S1` was 99% (inactive); that for `ClC(Cn1ncc2c(Nc3cccc(Br)c3)nc(SCCN3CCOCC3)nc21)c1ccc(Br)cc1` (stereo unspecified) was -31.9% (active). In the case of `c1ccc(-c2csc(Nc3cccc(Nc4nc(-c5ccccc5)cs4)c3)n2)cc1`, the growth was 65.9% (inactive). Same read-out and setting: the result for `CN(C)C(=O)c1cc(-c2ccc3ncnc(N4CCc5cc(F)c(Cl)cc54)c3c2)cnc1N` reads -73.8% (active); that for `CC(=O)OC[C@@]1(C)C2CC[C@]3(C)C(CC=C4C5CC(C)(C)CC[C@]5(C(=O)Nc5ccc(F)cc5)CC[C@]43C)[C@@]2(C)C[C@@H](OC(C)=O)[C@@H]1OC(C)=O` (stereo partly specified), 27.9% (inactive); that for `Cc1ccc(-c2ccc(SCC(=O)Nc3ccc(Cl)c(C(F)(F)F)c3)nn2)cc1`, -22.3% (active). Still for that read-out and setting: the value for `COc1ccc2ncc(C#Cc3cncc(C(=O)Nc4ccc(CN5CCN(C)CC5)c(C(F)(F)F)c4)c3)n2n1` was -60.2% (active); that for `N#Cc1c(-c2cccnc2)cc(-c2ccc3ccccc3c2)[nH]c1=O` was 72.6% (inactive). Consider `COc1ccc(C2=NN(C(=O)[C@H]3[C@@H](c4ccco4)c4sc(=O)[nH]c4S[C@@H]3C)C(c3ccc4ccccc4c3)C2)cc1` (stereo partly specified), for which the growth was 2.93% (active). In the case of `O=C(/C=C/c1ccc(-c2ccccc2)cc1)c1nc2ccccc2n1Cc1ccc(Br)cc1`, the growth is 35.3% (inactive).

On to `COC(=O)C(Cc1ccc(O)c(O)c1)NC(=O)C(CSC/C=C(\C)CCCC(C)CCCC(C)CCCC(C)C)NC(C)=O` (stereo unspecified), for which the growth was -22.9% (active). On to `CN(C)CCn1c2ccccc2c2nc3cc(C(F)(F)F)ccc3nc21`, for which the growth was 24.7% (inactive). Regarding `CCCn1c(=O)c2[nH]c(-c3ccc(OCc4nc5ccc(C)cc5[nH]4)cc3)nc2n(CCC)c1=O`, the growth is 4.56% (active). `COc1ccc(/C(C)=N/N=C2C(=O)N(C)c3ccc(Br)cc32)cc1S(N)(=O)=O`: the growth was 99% (inactive). In the case of `O=C(c1ccc(O)cc1)C1[C@H](c2ccc(Br)cc2)[C@@H](c2ccccc2)NC12C(=O)Nc1ccccc12` (stereo partly specified), the growth was 50.5% (inactive). As for `CCCSc1nc(NCCc2c[nH]c3ccccc23)c(C#N)c(-c2ccc(OC)cc2)n1`, the growth was 40.7% (inactive).

The test system of the next test is MDA-MB-468 breast. Described as above. To be noted: 10 µM unless noted.
For the compound `COc1ccc(/C=C\c2cc(OC)c(OC)c(OC)c2)cc1OCC(=O)Nc1nc2ccc(OC(F)(F)F)cc2s1`, the growth is -22.1% (active). As for `CCC(C)[C@H]1C(=O)O[C@H](C(C)C)C(=O)N(C)[C@@H](C(C)C)C(=O)O[C@H](C(C)C)C(=O)N(C)[C@@H](C(C)C)C(=O)O[C@H](C(C)C)C(=O)N1C` (stereo partly specified), the growth was -0.302% (active). The same measure, in the same setting: the value for `Cc1cc(C(C)(C)c2ccc(O)c(C)c2)ccc1O` was 87.8% (inactive); that for `O=C1NC(=O)C(=Cc2ccccc2)C(=O)N1` was 96.4% (inactive) and 115% (inactive); that for `Oc1cc(N2CC2)c(O)cc1N1CC1` was -62.7% (active).
